Source: PubChem (National Center for Advancing Translational Sciences (NCATS))
Shiga inhibitor = A qHTS for Small Molecule Inhibitors of Shiga Toxin; Vero cells, Shiga toxin protein synthesis inhibition reporter; inhibition, % at 38.7 µM; actives 9.2% (n = 290,000); in the data active = inhibition mostly above about 28%, no sharp cut-off; inactive = mostly below about 43%; note: 0% is about no effect
LmPK inh = qHTS Assay for Inhibitors of Leishmania Mexicana Pyruvate Kinase (LmPK); Q27686; purified LmPK, Kinase-Glo ATP luminescence, 1 h; Potency, µM (doses to about 57.5 µM), inactives show at the top dose activity change, negative = inhibition, usual class: inhibitors; actives 0.37% (n = 290,000); AID 1721, 2009; note: potency is the fitted concentration of half-maximal effect; % is set by controls: 0 for no effect and ±100 for the full control effect
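Purified LmPK (0.1 nM) converted ADP (0.1 mM) to ATP with PEP (0.5 mM) in imidazole buffer pH 7.2 with KCl and MgCl2, 1 h at room temperature. ATP was read by Kinase-Glo luminescence; data normalized to uninhibited and no-enzyme controls.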
Cycloheximide cs = Cycloheximide Counterscreen for Small Molecule Inhibitors of Shiga Toxin; cell reporter, cycloheximide protein synthesis inhibition counterscreen; actives 12% (n = 300,000); max response, %; in the data active = max response mostly above about 13%, no sharp cut-off; inactive = mostly below about 14%; note: read at 38.3 µM for the half of the compounds with a filed dose; 0% is about no effect
Tb PYK inh = qHTS of Trypanosoma Brucei Inhibitors; pyruvate kinase (Trypanosoma brucei), Q57TT1; TbPYK enzyme, Kinase-Glo Plus ATP luminescence, 45 min; Potency, µM (top dose mostly 76.8 µM), for the others: at the highest dose activity, negative = inhibition, most hits filed as inhibitors; actives 0.12% (n = 410,000); note: potency is the fitted concentration of half-maximal effect; % is set by controls: 0 for no effect and ±100 for the full control effect; nearly all actives have a fitted effect of over 50% in size
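Luminescent Kinase-Glo Plus end-point after 45 min room-temperature reaction of T. brucei pyruvate kinase started with 130 uM ADP (final). Buffer TEA 50 mM pH 7.2 with KCl, MgCl2, BSA, Tween-20; titration-based qHTS with fitted concentration-effect curves.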
RE007 growth inh = qHTS Assay for Inhibitors of the HIV-1 protein Vpr | S. pombe RE007 Vpr strain, BacTiter-Glo ATP luminescence, 24 h | Potency, µM (top dose mostly 92.2 µM), for the others: at the top dose activity change, negative = less growth, hits mostly inhibitors | AID 651644, 2012 | actives 0.21% (n = 360,000); active = well fitted falling curve with a large enough effect; inconclusive = small, poorly fitted or top-dose-only effect; inactive = no such curve, though single readings can be large or run the other way; note: potency is the fitted concentration of half-maximal effect; % is set by controls: 0 for no effect and ±100 for the full control effect; nearly all actives have a fitted effect of over 50% in size
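Fission yeast RE007 carrying one integrated HIV-1 vpr copy, seeded at OD 0.01 in PMG+AL medium with 23 nL pinned compound. Grown 24 h at 30 degrees; viability read by BacTiter-Glo luminescence after 5 min.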
FBPA Giardia inh = qHTS Assay for Inhibitors of Fructose-1,6-bisphosphate Aldolase from Giardia Lamblia; A8B2U2; purified Giardia FBPA; Potency, µM (titrated, usually from 59.6 µM), inactives show top-dose activity, negative = inhibition, actives largely listed as inhibitors; actives 0.71% (n = 290,000); AID 2451, 2010; note: potency is the fitted concentration of half-maximal effect; % is set by controls: 0 for no effect and ±100 for the full control effect; nearly all actives have a fitted effect of over 55% in size
Target sequence (A8B2U2 whole entry, looked up): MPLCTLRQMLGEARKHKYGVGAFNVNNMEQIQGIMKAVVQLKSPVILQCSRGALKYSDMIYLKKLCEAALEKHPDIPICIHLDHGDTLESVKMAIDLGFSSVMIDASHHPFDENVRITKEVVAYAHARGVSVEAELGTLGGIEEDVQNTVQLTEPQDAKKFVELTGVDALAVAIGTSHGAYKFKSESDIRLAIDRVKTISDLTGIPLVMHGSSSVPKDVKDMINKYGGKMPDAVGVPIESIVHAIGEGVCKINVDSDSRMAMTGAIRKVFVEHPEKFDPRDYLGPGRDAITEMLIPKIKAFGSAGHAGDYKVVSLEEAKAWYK
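Giardia FBPA (40 nM reagent) was preincubated 10 min at RT with compound (up to 57.5 uM final), then substrate plus GAPDH/TPI/NAD/arsenate coupling system with diaphorase/resazurin was added; resorufin fluorescence (525/598 nm) was read after 20 min.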
Starred values were filed as active, the others as inactive; ? = inconclusive; . = no result shown; + = active, no number. The entries come from a sample that favours hits as a whole. Unless noted, calls come from the whole dose curve; as a rule, active = well fitted curve in the direction sought with a large enough effect; inconclusive = small, poorly fitted or top-dose-only effect, or another doubt; inactive = no such curve, though single readings can be large; an effect the other way counts as inactive or inconclusive.

SMILES	Shiga inhibitor	LmPK inh	Cycloheximide cs	Tb PYK inh	RE007 growth inh	FBPA Giardia inh
COc1ccc(N/C=C/C(=O)c2ccc(Cl)cc2)cc1	69*	-8%	63*	-8%	3%	4%
COc1ccc(C(=O)NNC2=Nc3cccc4cccc2c34)cc1	-17	2%	1	-1%	-7%	8%
CC1CCN(C(=O)CN2CC(C)Sc3ccccc32)CC1 (stereo unspecified)	.	.	.	-2%	.	.
CN(C)S(=O)(=O)c1cccc(C(=O)Nc2ccc(Cl)cn2)c1	50*	9%	51*	0%	13%	-3%
CN(C)c1ccc(C=C2C(=O)NC(=S)NC2=O)cc1	.	.	.	32µM*	33%	.
Cc1ccccc1Cn1cc(NC(=O)c2cc(C3CC3)on2)cn1	73*	8%	44*	-3%	1%	17%
COC(=O)N[C@@H](CCc1ccccc1)[C@]1(C(=O)OC)CCCC1=O	.	.	.	.	.	4%
Cc1ccc(OCCNC(=O)c2ccc(COc3ccccc3)o2)cc1	.	.	.	1%	28%	.
CCN1C(=O)/C(=C2/C=Cc3ccccc3N2CC)SC1=S	81	-3%	14*	-12%	6%	-21%
NC(=O)c1ccccc1NC(=O)Nc1cccc(Cl)c1Cl	1	0%	6	-14%	-2%	1%
Cc1cc(C)n2nc(-c3ccc(Cl)cc3)cc2n1	100*	0%	43*	10%	-4%	-1%
COc1cccc(OCC(=O)NNC(=O)C(=O)N2CCCC2)c1	16	3%	-3	-11%	4%	2%
Cc1ccnc(NC(=O)/C=C/c2ccccc2Cl)c1	+	-26%	59*	-3%	3%	1%
CCOc1cc(C(c2c(C)[nH][nH]c2=O)c2c(C)[nH][nH]c2=O)cc([N+](=O)[O-])c1O	-11	5%	-1	3%	6%	-22%
COc1cccc(C(=O)NC2CCCC2)c1	43	-2%	7	17%	0%	0%
CCOC(=O)Cn1nc(-c2ccc(Cl)cc2)cc1N	92*	4%	38*	1%	1%	-11%
Cc1ccc(C(=O)CSc2nsc(C)c2C#N)cc1	+	2%	30*	-20%	-15%	0%
CCn1nnnc1SCC(=O)N1CCN(Cc2ccc3c(c2)OCCO3)CC1	.	.	.	1%	-16%	.
CC(/C=C/c1ccco1)=N\NC(=O)c1cc(Cl)ccc1O	91*	20%	27*	-7%	-17%	-27%
O=c1c(-c2ccc(Cl)cc2)nc2cnc(N3CCNCC3)nc2n1Cc1cccs1	.	.	.	.	.	-1%
CCOc1ccc(NC(=O)c2cccc(N3CCCS3(=O)=O)c2)cc1	.	.	.	-1%	.	.
Cc1cc(C)cc(NC(=O)c2sc3nc(C)cc(C)c3c2N)c1	118*	0%	25*	-10%	-10%	4%
O=C(COc1ccccc1)Nc1ccc2[nH]ncc2c1	-3	2%	-1	2%	5%	8%
O=C(NCc1ccccc1)C(C1CC1)n1c(=O)c(-c2cc3ccccc3[nH]2)nc2ccccc21 (stereo unspecified)	.	.	.	.	11%	.
COc1cc(/C=N\NC(=O)c2ccc(-c3ccccc3)cc2)cc(OC)c1O	15	0%	15*	-8%	-10%	-4%
